From PubChem BioAssay (NCATS)
Inconclusive results are not listed. The source made the active and inactive calls. Unless noted, calls follow the shape of the dose curve; as a rule, active = well fitted curve in either direction with a large enough effect (not every such curve was filed as active); inconclusive = small, poorly fitted or top-dose-only effect, or another doubt; inactive = flat fitted curve, though single readings scatter.

What was measured:
[1] = molecular target: Lysosomal acid glucosylceramidase (Homo sapiens) (UniProt P04062); test: Glucocerebrosidase-p2 (AID 348; in the data active = potency below about 10 µM; also: potency is read from the fitted curve at half-maximal effect); conditions: purified GBA, blue fluorogenic substrate, 40 min
Chain of Lysosomal acid glucosylceramidase (Homo sapiens) (P04062 whole entry, looked up): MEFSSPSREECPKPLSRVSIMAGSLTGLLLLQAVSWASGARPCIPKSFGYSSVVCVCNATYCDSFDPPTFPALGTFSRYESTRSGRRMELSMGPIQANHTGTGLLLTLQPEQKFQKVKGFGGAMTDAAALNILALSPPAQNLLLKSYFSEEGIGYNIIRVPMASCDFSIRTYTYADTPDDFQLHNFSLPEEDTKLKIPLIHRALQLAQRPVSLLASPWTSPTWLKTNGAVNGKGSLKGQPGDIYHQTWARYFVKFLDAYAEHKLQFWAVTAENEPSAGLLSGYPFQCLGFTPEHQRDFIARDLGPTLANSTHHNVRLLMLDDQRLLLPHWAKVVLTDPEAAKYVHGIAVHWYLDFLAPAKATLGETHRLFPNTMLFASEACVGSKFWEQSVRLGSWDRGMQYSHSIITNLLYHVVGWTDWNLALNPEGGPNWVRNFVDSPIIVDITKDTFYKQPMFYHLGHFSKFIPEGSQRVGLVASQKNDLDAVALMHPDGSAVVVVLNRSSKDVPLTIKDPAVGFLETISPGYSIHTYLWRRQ
Summary of the method: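 Normal human glucocerebrosidase (0.2 nM) with blue fluorogenic substrate (80 uM final) in citrate/phosphate pH 5.9 with 10mM sodium taurocholate, 0.01% tween-20; 40 min RT, NaOH/glycine stop; fluorescence Ex 365/Em 440; AC50 from a titration from 0.6 nM upwards.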

[2] = AP1 Signaling Pathway (AID 357); conditions: ME-180 AP-1-bla reporter, EGF-induced, beta-lactamase ratio, 5 h; at 7.69 µM (top of the series) unless noted;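 also: ME-180 reporter cells stimulated with EGF at its EC50 level; % is scaled to controls: 0 for no effect and ±100 for the full control effect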
Summary of the method: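 A ratiometric CCF4 readout (405 nm excitation; 460 and 530 nm emission) quantified AP-1-driven beta-lactamase in ME-180 cells after 5 h with compound and EC50 EGF; AC50 values were derived for activators and inhibitors.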

[3] = molecular target: Cytochrome P450 1A2 (Homo sapiens) (UniProt P05177); test: p450-cyp1a2 (AID 410; calls by dose curve; also: potency is read from the fitted curve at half-maximal effect;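 as to activity change, negative = inhibition: -100% = full effect of reference inhibitor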); conditions: recombinant CYP1A2, luciferin-ME demethylation, luminescence; series mostly up to 11.4 µM
Chain of Cytochrome P450 1A2 (Homo sapiens) (P05177 whole entry, looked up): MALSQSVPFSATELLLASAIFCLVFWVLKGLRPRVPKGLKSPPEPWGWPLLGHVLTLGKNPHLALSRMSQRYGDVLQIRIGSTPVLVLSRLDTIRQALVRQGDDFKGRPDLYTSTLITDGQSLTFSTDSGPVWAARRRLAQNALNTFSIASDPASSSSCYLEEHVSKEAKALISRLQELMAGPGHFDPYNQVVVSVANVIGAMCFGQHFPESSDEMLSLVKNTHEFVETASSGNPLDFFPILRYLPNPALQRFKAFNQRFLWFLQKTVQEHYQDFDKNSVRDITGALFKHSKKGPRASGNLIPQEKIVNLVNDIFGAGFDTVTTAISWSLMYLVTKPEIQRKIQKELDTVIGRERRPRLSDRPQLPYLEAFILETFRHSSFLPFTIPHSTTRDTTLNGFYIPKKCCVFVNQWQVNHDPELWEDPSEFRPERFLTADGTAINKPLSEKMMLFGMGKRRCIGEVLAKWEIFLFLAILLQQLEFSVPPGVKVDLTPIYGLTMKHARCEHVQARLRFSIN
Summary of the method: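 20nM CYP1A2, 100uM Luciferin-ME (=Km), 100mM KPO4; cpd 10 min RT; +NADPH regen, 60 min RT; stop/detect 20 min; luminescence. Normalized to furafylline 57 uM = full inhibition.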

[4] = NFAT Signaling Pathway (AID 444); conditions: Jurkat NFAT-bla M1, carbachol, beta-lactamase ratio, 5 h; at 7.69 µM (top of the series) unless noted;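 also: carbachol stimulus at about its EC50 of 1 µM final; % is scaled to controls: 0 for no effect and ±100 for the full control effect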
Summary of the method: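 Jurkat cells with NFAT-driven β-lactamase reporter and co-expressed M1 receptor, stimulated with carbachol (final 1 uM, ~EC50), compound titration, 5 h at 37 °C. CCF4 loaded 1 h at RT; 460/530 nm ratio gave %activity and AC50.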

[5] = Stat Signaling Pathway (AID 446); conditions: ME-180 SIE beta-lactamase reporter, IL-6 stimulated, 5 h; at 7.69 µM (top of the series) unless noted;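 also: ME-180 cervical cancer cells given 40 pM IL-6 alongside compound; SIE-controlled beta-lactamase reporter measured as 460/530 nm FRET emission ratio; % is scaled to controls: 0 for no effect and ±100 for the full control effect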
Summary of the method: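 Overnight-plated ME-180 cells bearing a STAT Inducible Element beta-lactamase reporter; 5 h co-exposure to compound and 40 pM IL-6; values normalized to 300 pM IL-6 and 125 nM JAK inhibitor controls.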

[6] = molecular target: Glucocorticoid receptor (Homo sapiens) (UniProt P04150); test: GR-GFP Redistribution (AID 450;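 active = compounds whose dose series gives a full or clear partial fitted curve of increased nuclear translocation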; also: potency is read from the fitted curve at half-maximal effect); conditions: U2OS GR-GFP nuclear translocation, laser cytometry, 2 h
Chain of Glucocorticoid receptor (Homo sapiens) (P04150 whole entry, looked up, the tested form may be a part): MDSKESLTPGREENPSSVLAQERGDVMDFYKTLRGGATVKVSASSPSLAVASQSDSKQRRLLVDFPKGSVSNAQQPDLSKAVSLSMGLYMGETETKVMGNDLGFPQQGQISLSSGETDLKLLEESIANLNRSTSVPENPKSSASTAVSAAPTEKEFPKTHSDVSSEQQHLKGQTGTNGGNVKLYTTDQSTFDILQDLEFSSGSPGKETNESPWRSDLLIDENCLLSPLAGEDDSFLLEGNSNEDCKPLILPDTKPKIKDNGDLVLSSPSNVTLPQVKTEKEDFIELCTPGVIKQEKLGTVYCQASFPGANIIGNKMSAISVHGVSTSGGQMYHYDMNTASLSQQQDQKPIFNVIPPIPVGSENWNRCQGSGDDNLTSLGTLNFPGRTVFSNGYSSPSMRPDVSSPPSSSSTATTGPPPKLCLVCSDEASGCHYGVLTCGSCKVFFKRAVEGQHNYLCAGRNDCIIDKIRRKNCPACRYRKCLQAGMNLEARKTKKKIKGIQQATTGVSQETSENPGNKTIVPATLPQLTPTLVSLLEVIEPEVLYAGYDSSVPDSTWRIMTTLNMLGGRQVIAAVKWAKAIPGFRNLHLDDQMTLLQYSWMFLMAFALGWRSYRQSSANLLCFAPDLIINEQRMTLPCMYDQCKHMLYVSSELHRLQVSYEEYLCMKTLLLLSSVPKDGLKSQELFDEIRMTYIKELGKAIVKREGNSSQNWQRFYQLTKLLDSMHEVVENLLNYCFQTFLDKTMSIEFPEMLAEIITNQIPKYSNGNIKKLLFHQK

[7] = molecular target: Glucocorticoid receptor (Homo sapiens) (UniProt P04150); test: GR-EFC Redistribution (AID 451; calls by dose curve; also: potency is read from the fitted curve at half-maximal effect); conditions: CHO-K1 GR-EFC translocation, beta-gal luminescence, 2 h
Summary of the method: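 CHO-K1 cells expressing nuclear EA and GR-ED fragments of b-gal; compounds titrated up to 46 uM final, 2 h at 37 C. GR nuclear translocation read as complemented b-gal luminescence after 1 h RT detection.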

[8] = molecular target: Mitogen-activated protein kinase 10 (Mus musculus) (UniProt Q61831); test: JNK3 AlphaScreen Assay (AID 530); conditions: JNK3 lysate, c-Jun phosphorylation; series mostly up to 11.4 µM;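 also: kinase came from lysate of stimulated human HepG2 cells; signal reports phosphorylation of biotinylated GST-cJun 1-79 at Ser73 with 10 µM ATP; % is scaled to controls: 0 for no effect and ±100 for the full control effect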
Summary of the method: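 HepG2 lysate (IL-1b/TNFa pre-activated) + biotin-GST-cJun 1-79 + anti-pSer73 cJun; cpd titration, 15 min RT; ATP 10 uM start; Tris pH 7.6, MgCl2, DTT, vanadate; beads in EDTA buffer; AlphaScreen.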

[9] = molecular target: Cytochrome P450 3A4 (Homo sapiens) (UniProt P08684); test: qHTS Assay for Inhibitors and Substrates of Cytochrome P450 3A4 (AID 884; active = well fitted curve in the direction sought with a large enough effect; an effect the other way counts as inactive or inconclusive; also: potency is read from the fitted curve at half-maximal effect; nearly all actives have a fitted effect of over 50% in size); conditions: recombinant CYP3A4, Luciferin-PPXE luminescence; series mostly up to 57.1 µM
Chain of Cytochrome P450 3A4 (Homo sapiens) (P08684 whole entry, looked up): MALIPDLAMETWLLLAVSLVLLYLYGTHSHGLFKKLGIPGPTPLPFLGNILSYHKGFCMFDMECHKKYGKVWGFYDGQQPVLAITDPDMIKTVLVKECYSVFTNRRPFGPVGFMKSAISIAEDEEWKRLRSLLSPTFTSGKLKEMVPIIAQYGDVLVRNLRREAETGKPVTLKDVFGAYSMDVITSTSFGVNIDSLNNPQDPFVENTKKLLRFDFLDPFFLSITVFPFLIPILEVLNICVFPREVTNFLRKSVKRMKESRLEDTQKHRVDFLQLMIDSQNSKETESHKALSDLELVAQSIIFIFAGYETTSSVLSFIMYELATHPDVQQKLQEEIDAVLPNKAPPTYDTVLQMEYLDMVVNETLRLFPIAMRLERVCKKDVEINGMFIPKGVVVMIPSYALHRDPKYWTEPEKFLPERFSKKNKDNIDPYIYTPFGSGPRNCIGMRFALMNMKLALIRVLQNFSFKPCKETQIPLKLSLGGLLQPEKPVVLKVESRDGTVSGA
Summary of the method: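 Luminescent readout of luciferin produced by CYP3A4 (20 nM) dealkylation of Luciferin-PPXE, 25 uM (its KM). NADPH-driven reaction ran 60 min at RT after 10 min compound preincubation; data scaled to 57 uM ketoconazole as 100% inhibition.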

[10] = molecular target: Cytochrome P450 3A4 (Homo sapiens) (UniProt P08684); test: qHTS Assay for Activators of Cytochrome P450 3A4 (AID 885; active = well fitted curve in the direction sought with a large enough effect; an effect the other way counts as inactive or inconclusive; also: nearly all actives have a fitted effect of over 65% in size); conditions: recombinant CYP3A4, Luciferin-PPXE luminescence, 60 min; series mostly up to 11.4 µM
Summary of the method: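 Using 20nM recombinant human CYP3A4 in potassium phosphate (200mM), substrate Luciferin-PPXE at 25uM, luminescent luciferin detection followed a 60-min RT NADPH reaction; data scaled to 57 uM ketoconazole.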

[11] = molecular target: 3',5'-cyclic-AMP phosphodiesterase 4B (Homo sapiens) (UniProt Q07343); test: qHTS Assay for Inhibitors of PDE-IV (AID 607; active = well fitted activation curve with a large enough effect in the main read-out, with a control signal flat, not every such curve was filed as active; also: % of control where 0% means no effect); conditions: HEK293 ACTOne CNG channel cells, membrane potential fluorescence; series mostly up to 22.9 µM
Chain of 3',5'-cyclic-AMP phosphodiesterase 4B (Homo sapiens) (Q07343 whole entry, looked up): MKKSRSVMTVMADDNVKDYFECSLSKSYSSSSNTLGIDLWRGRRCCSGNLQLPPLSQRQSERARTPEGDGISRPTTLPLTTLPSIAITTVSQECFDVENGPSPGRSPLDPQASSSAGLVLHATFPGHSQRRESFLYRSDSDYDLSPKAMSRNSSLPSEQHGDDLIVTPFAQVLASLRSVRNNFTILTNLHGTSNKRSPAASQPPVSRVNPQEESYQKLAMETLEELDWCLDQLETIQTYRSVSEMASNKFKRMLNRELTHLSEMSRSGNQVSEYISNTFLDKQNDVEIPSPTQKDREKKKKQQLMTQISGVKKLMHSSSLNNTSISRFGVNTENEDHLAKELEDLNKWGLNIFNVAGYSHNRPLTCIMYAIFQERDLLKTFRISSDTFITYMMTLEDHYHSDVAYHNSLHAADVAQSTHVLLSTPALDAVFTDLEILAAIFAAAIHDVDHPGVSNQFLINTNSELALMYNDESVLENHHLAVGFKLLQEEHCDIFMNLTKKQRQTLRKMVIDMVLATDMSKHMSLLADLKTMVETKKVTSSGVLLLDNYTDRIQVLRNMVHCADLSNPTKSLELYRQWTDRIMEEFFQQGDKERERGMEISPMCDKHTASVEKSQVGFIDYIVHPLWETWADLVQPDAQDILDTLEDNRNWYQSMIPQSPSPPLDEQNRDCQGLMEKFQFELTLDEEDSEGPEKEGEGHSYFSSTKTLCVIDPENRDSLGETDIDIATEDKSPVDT
Summary of the method: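 Live HEK293 cells with a modified cyclic nucleotide-gated (CNG) channel report intracellular cAMP via membrane-potential dye fluorescence (ex 535/em 590 nm). Endogenous PDE-IV was targeted. Compounds were tested at up to 22.9 uM final; RO 20-1724 100 uM served as control.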

[12] = qHTS Assay for Identification of Small Molecule Agonists for Hypoxia Response Element Signaling Pathway (AID 914; active = well fitted activation curve with a large enough effect in the signal ratio, with a control signal flat, not every such curve was filed as active; the % refers to the signal ratio; also: % of control where 0% means no effect); conditions: ME-180 (cervical carcinoma) HRE-bla reporter, beta-lactamase ratio, CoCl2, 17 h; activation: active compounds read high
Summary of the method: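 Reporter activity (beta-lactamase, CCF4 460nm/530nm ratio) in HRE-bla ME-180 cells is recorded after 17 h compound exposure with EC50 CoCl2 at 37 degrees Celsius. AC50 values come from titration data.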

O=C(O)/C=C\C(=O)Nc1ccc2c(c1)C(=O)c1cc(F)ccc1-2
active: Potency [3] 0.794 µM | Potency [9] 3.16 µM
inactive: Potency [1] > 11.4 µM | activity change, negative = inhibition [2] -12.9% | activity change, negative = inhibition [4] 9.23% | activity, negative = inhibition [5] 0.748% | Potency [6] > 46 µM | Potency [7] > 9.22 µM | Potency [8] | Potency [10]

CC(=O)O[C@]1(C)N=NC2(CCCCC2)O1
inactive: Potency [1] > 11.4 µM | activity change, negative = inhibition [2] 0.791% | Potency [3] | activity change, negative = inhibition [4] 3.95% | activity, negative = inhibition [5] 16.1% | Potency [6] > 46 µM | Potency [7] > 9.22 µM | Potency [8] | Potency [11] | activation [12] 14.3%

N=C(N)SCCSC(=N)N
active: Potency [3] 2 µM
inactive: Potency [1] > 11.4 µM | activity change, negative = inhibition [2] 5.54% | activity change, negative = inhibition [4] -2.2% | activity, negative = inhibition [5] 12.3% | Potency [6] > 46 µM | Potency [7] > 9.22 µM | Potency [8] | Potency [11] | activation [12] -2.21%

N=C(N)[C@H](N=Nc1ccccc1)C(N)=O
active: Potency [3] 0.794 µM
inactive: Potency [1] > 11.4 µM | activity change, negative = inhibition [2] 20.5% | activity change, negative = inhibition [4] 1.62% | activity, negative = inhibition [5] 1.3% | Potency [6] > 46 µM | Potency [7] > 9.22 µM | Potency [8] | Potency [11] | activation [12] 1%

CN(C)C(=O)c1ccc(-c2nc(Nc3ccc(F)cc3)c3ccccc3n2)cc1
inactive: Potency [1] > 11.4 µM | activity change, negative = inhibition [2] -18.3% | activity change, negative = inhibition [4] 1.18% | activity, negative = inhibition [5] -8.08% | Potency [6] > 46 µM | Potency [7] > 46 µM | Potency [8] | Potency [10] | activation [12] 14.9%
active: Potency [3] 3.98 µM

Nc1nc(-c2cccc([N+](=O)[O-])c2)cc(-c2cc(-c3cccc([N+](=O)[O-])c3)nc(N)n2)n1
inactive: Potency [1] > 11.4 µM | activity change, negative = inhibition [2] -0.341% | activity change, negative = inhibition [3] 0.3% [at 2.29 µM] | activity change, negative = inhibition [4] 6.8% | activity, negative = inhibition [5] 3.52% | Potency [6] > 46 µM | Potency [7] > 9.22 µM | Potency [8] | Potency [11] | activation [12] 18.2%
